From PubChem BioAssay
Calls of active or inactive are those of the source.

Assays:
[1] = small molecules captured by biotinylated probe aFSTL3 – biochemical, small-molecule microarray, fluorescence 635/667, stem cell growth factor project, primary screen (AID 1064); conditions: higher = more signal;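 also: measures binding of the biotinylated anti-FSTL3 antibody to printed compounds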
[2] = binders from COS7 lysate, DM2A8 probe, primary screen, torsin A project, cell lysate, small-molecule microarray, fluorescence 635/667 (AID 1065); conditions: higher = more signal, COS7 lysate expressing mutant human TOR1A
[3] = small molecules captured by biotinylated probe aFGF2 – biochemical, small-molecule microarray, fluorescence 635/667, stem cell growth factor project, primary screen (AID 1067); conditions: higher = more signal;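 also: measures binding of biotinylated aFGF2 protein to printed compounds on slides; z-score merges feature fluorescence and signal-to-noise across triplicate slides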
[4] = small molecules captured by biotinylated probe aFGF10 – biochemical, small-molecule microarray, fluorescence 635/667, stem cell growth factor project, primary screen (AID 1071); conditions: higher = more signal;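 also: score merges 667 nm spot intensity and signal to noise from triplicate slides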
[5] = molecular target: Neurogenic locus notch homolog protein 2 (Homo sapiens) (UniProt Q04721); experiment: small molecules binding Notch2 protein – biochemical, small-molecule microarray, 635 nm fluorescence, stem cell growth factors, primary screen (AID 1073); conditions: higher = more signal
[6] = molecular target: Pro-neuregulin-1, membrane-bound isoform (Homo sapiens) (UniProt Q02297); experiment: small molecules binding neuregulin-1 protein – biochemical, small-molecule microarray, fluorescence 635/667, psychiatric disease protein project, primary screen (AID 1075); conditions: NRG1 binding, 635 nm fluorescence, higher = more signal;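 also: score combines 667 nm spot fluorescence with signal to noise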
[7] = system: Neuregulin-1 EGF-like domain; experiment: small molecules binding NRG1 EGF domain – biochemical, small-molecule microarray, 635 nm fluorescence, primary screen (AID 1081); conditions: higher = more signal;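 also: binding of the protein to compounds printed on small-molecule microarray slides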
[8] = FRG1 expression reporter modulators in myotubes – cell-based, C2C12 myotubes, firefly/Renilla luciferase, luminescence, FRG1 inhibition for FSHD, primary screen (AID 1084); conditions: FRG1 promoter luciferase, higher = more signal, called active from +8 up or from −8 down
[9] = small molecules captured by biotinylated probe aFST – biochemical, small-molecule microarray, fluorescence 635/667, stem cell growth factor project, primary screen (AID 1086); conditions: higher = more signal;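 also: score merges 667 nm fluorescence with signal-to-noise of each printed compound spot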
[10] = binders of probe aHhip on microarray, primary screen, stem cell growth factor project, biochemical, small-molecule microarray, fluorescence 635/667 (AID 1087); conditions: higher = more signal;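 also: score merges spot fluorescence at 667nm with spot signal to noise ratio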
[11] = system: PRMT1 (protein arginine N-methyltransferase 1); experiment: small molecules binding arginine methyltransferase PRMT1 – biochemical, small-molecule microarray, 635 nm fluorescence, primary screen (AID 1088); conditions: higher = more signal;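 also: binding of Prmt1 protein to compounds spotted on small-molecule microarray slides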
[12] = growth effects on S. cerevisiae YJM789 – YJM789 clinical isolate, OD600, 24 h, basal, primary screen (AID 1089); conditions: higher = more signal, called active from +8 up or from −8 down;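 also: growth of clinical yeast isolate S. cerevisiae YJM 789 seeded 1000 cells per well; test concentration not given here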
[13] = S. pombe growth modifiers, basal conditions – strain 972, OD600, 24 h, no modulator, primary screen (AID 1090);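 also: basal condition with compound alone and no growth modifier present; test concentration not given here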; conditions: S. pombe 972 growth, higher = more signal, called active from +8 up or from −8 down
[14] = budding yeast growth modifiers under rapamycin – strain BY4716, OD600, 96 h, primary screen (AID 1091); also: test concentration not given here; conditions: S. cerevisiae BY4716 + rapamycin, higher = more signal, called active from +8 up or from −8 down
[15] = molecular target: Torsin-1A-interacting protein 2 (Homo sapiens) (UniProt Q8NFQ8); experiment: small molecules binding lysate-expressed LULL1 – cell lysate, human LULL1 lysate, 635/667 nm fluorescence, primary screen (AID 1092); conditions: small-molecule microarray, hLULL1 lysate binding, 635 nm fluorescence; higher = more signal;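 also: probe is lysate of COS7 cells overexpressing human LULL1; score merges per-feature 667 nm fluorescence with signal-to-noise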
[16] = optical density change of DRC41 E. coli – strain DRC41, OD650, 24 h, E. coli filamentation project, primary screen (AID 1093);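 also: MC1000 strain lacking acrAB efflux and sulA so SOS filamentation is blocked; test concentration not given here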; conditions: E. coli DRC41 growth, higher = more signal, called active from +8 up or from −8 down
[17] = probe aLefty2 binding to arrayed compounds – biochemical, biotinylated probe, 635/667 nm fluorescence, primary screen (AID 1094); conditions: small-molecule microarray, higher = more signal;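 also: score merges spot fluorescence near 667 nm with spot signal-to-noise ratio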
[18] = system: Noggin (protein binding on small-molecule microarray); experiment: small molecules binding Noggin protein – biochemical, 635/667 nm fluorescence, primary screen (AID 1095); conditions: 635 nm fluorescence, higher = more signal;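 also: score merges 667 nm feature fluorescence with signal to noise over triplicate slides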
[19] = molecular target: Neurogenic locus notch homolog protein 3 (Homo sapiens) (UniProt Q9UM47); experiment: small molecules binding NOTCH3 protein – biochemical, 635/667 nm fluorescence, primary screen (AID 1096); conditions: small-molecule microarray, 635 nm fluorescence, higher = more signal
[20] = probe aEGFR binding to arrayed compounds – biochemical, biotinylated probe, 635/667 nm fluorescence, primary screen (AID 1097); conditions: small-molecule microarray, higher = more signal;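 also: probe is a biotinylated anti-EGFR antibody binding compounds printed on slides; score combines fluorescence near 667 nm and signal to noise of each spot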

Chain of Neurogenic locus notch homolog protein 2 (Homo sapiens) (Q04721 whole entry, looked up, canonical isoform): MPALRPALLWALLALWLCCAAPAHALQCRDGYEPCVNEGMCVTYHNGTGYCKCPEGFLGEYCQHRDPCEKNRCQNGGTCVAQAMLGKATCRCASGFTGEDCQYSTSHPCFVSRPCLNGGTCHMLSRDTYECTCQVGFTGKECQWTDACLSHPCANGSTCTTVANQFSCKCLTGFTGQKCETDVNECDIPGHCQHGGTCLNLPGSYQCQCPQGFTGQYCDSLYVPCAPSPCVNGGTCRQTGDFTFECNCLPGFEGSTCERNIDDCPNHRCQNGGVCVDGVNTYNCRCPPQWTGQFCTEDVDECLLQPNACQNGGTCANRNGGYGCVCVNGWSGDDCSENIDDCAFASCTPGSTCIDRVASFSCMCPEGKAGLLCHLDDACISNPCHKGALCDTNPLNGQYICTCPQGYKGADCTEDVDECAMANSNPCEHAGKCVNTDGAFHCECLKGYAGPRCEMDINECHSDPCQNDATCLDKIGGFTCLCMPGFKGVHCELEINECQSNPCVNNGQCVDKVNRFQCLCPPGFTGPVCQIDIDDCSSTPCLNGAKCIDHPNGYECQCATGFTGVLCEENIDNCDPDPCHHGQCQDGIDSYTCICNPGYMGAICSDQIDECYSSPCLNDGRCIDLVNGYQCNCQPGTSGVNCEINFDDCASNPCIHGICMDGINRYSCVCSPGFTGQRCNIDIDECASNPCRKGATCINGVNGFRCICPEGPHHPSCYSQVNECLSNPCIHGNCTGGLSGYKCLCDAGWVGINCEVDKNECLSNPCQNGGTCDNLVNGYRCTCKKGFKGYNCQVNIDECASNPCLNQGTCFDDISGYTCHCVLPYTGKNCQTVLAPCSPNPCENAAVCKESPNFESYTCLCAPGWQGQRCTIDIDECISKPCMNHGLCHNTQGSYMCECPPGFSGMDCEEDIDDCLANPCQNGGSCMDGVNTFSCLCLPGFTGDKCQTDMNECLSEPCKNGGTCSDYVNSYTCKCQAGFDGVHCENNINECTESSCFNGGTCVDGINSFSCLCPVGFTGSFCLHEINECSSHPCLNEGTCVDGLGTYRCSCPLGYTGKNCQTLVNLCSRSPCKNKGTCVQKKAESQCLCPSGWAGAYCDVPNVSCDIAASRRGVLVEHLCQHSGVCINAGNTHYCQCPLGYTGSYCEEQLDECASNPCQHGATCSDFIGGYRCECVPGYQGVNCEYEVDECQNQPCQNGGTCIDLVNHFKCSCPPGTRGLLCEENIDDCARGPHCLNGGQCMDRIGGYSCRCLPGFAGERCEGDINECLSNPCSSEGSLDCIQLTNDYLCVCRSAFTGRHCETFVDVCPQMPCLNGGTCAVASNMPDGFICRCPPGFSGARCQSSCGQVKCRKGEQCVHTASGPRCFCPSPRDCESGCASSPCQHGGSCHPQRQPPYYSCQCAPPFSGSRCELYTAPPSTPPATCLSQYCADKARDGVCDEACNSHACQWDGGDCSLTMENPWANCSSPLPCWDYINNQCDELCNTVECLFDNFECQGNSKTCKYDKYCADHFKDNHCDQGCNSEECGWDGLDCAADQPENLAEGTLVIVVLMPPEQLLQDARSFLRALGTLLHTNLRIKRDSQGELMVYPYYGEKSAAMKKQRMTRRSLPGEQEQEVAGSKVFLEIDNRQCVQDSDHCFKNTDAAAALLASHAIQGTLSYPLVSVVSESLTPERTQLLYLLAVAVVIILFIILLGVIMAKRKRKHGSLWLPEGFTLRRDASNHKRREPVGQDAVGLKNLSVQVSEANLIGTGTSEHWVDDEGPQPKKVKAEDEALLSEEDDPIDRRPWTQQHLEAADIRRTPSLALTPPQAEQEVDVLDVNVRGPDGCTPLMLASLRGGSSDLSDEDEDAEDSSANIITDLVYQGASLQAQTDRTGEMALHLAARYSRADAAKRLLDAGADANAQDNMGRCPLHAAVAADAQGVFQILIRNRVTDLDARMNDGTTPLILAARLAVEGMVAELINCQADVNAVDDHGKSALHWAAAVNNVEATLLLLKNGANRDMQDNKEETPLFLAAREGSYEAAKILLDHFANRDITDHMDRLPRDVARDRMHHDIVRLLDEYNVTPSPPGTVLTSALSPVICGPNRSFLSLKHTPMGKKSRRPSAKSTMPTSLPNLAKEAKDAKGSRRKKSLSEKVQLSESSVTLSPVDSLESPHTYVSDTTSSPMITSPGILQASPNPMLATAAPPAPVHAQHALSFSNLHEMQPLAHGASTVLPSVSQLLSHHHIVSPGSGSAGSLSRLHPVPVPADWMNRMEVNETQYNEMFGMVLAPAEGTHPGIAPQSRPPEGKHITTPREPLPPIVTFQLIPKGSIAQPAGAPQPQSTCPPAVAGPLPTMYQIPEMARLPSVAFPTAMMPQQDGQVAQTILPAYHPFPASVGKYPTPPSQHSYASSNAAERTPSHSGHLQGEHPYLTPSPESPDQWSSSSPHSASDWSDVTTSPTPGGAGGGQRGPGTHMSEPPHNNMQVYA
Chain of Pro-neuregulin-1, membrane-bound isoform (Homo sapiens) (Q02297 whole entry, looked up, the tested form may be a part, canonical isoform): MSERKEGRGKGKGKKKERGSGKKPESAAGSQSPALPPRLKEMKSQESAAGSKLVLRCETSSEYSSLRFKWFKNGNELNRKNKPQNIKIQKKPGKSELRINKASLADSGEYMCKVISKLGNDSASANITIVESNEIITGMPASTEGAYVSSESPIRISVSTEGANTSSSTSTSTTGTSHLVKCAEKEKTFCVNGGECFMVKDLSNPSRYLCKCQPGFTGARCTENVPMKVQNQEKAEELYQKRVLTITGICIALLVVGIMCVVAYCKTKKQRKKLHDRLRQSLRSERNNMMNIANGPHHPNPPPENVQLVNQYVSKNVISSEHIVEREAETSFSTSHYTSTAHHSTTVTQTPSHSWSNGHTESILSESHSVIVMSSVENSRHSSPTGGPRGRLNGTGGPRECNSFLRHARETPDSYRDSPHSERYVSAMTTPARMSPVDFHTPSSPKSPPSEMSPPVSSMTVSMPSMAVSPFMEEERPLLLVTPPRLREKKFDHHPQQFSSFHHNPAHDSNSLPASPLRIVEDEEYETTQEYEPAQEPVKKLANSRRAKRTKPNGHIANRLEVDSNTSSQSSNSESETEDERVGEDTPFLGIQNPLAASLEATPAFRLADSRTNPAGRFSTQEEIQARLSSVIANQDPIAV
Chain of Torsin-1A-interacting protein 2 (Homo sapiens) (Q8NFQ8 whole entry, looked up): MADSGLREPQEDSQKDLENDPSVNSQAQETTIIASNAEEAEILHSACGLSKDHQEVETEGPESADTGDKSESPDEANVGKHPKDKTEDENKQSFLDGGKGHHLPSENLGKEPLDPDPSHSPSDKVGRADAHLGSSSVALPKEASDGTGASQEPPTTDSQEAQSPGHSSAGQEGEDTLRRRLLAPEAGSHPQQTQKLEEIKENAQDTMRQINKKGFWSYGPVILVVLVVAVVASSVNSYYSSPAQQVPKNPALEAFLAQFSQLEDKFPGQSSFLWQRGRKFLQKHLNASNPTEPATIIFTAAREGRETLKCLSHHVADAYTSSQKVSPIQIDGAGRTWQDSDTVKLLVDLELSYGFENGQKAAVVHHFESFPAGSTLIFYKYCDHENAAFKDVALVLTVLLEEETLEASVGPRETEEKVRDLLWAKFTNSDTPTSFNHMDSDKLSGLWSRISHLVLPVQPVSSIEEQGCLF

Structure (SMILES) | composite z-score [1] | composite z-score [2] | composite z-score [3] | composite z-score [4] | composite z-score [5] | composite z-score [6] | composite z-score [7] | z-score [8] | composite z-score [9] | composite z-score [10] | composite z-score [11] | z-score [12] | z-score [13] | z-score [14] | composite z-score [15] | z-score [16] | composite z-score [17] | composite z-score [18] | composite z-score [19] | composite z-score [20]
COC(=O)[C@@]1(Cc2ccccc2)[C@H]2c3cc(C(=O)N(C)C)n(Cc4c(CO)[nH]cc(C)c4=O)c3C[C@H]2CN1C(=O)c1ccccc1 | 0.268 | 0.311 | 0.206 | 0.528 | 1.53 | 1.49 | 1.38 | -0.325 (inactive) | 0.608 | 0.0456 | 0.0795 | 0.469 (inactive) | 1.51 (inactive) | 0.0018 (inactive) | 3.13 | -0.633 (inactive) | 0.163 | -0.38 | 0.447 | 0.0288
CC(C)N1C(=O)C[C@@](C(=O)NCCCN(C)C)(c2ccc([N+](=O)[O-])cc2)[C@H]1c1ccc(CO)cc1 | -0.153 | -0.351 | -0.0328 | 0.589 | -0.072 | 0.454 | -0.412 | -0.0382 (inactive) | 0.27 | -0.409 | -0.139 | -0.768 (inactive) | -1.42 (inactive) | -0.525 (inactive) | 0.349 | -1.41 (inactive) | -0.0221 | -0.131 | -0.233 | -0.124
C=C(/C(=C/C[C@H](OC(=O)c1ccncc1)c1ccc(CO)o1)c1cc(C(=O)OC)ccc1OC)C(C)C | -0.259 | 0.816 | -0.0097 | 1.08 | 0.238 | 0.928 | 1.23 | -0.918 (inactive) | 0.201 | 0.113 | 1.44 | -0.0096 (inactive) | -0.515 (inactive) | -0.38 (inactive) | 1.6 | 0.425 (inactive) | -0.116 | 0.424 | 1.02 | -0.0902
COc1ccc([Si](C)(C)[C@@H]2[C@@H](CCn3cc([C@H](O)c4ccccc4)nn3)O[C@]3(C(=O)N(Cc4ccc(N5CCC5=O)cc4)c4ccccc43)[C@H]2C)cc1 | 0.554 | -0.163 | -0.164 | -0.127 | -0.564 | 0.189 | 0.142 | -0.96 (inactive) | -0.201 | -0.503 | 0.0655 | 0.297 (inactive) | 0.375 (inactive) | 3.51 (inactive) | 0.309 | 0.705 (inactive) | -0.177 | 1.13 | -0.231 | -0.313
CC(CO)N1C(=O)[C@@H]2[C@H]3C(=O)OCC=C[C@H]3OC23C=CCN(CCN2CCOCC2)C(=O)[C@@H]13 (stereo not given in full) | -0.979 | -0.0708 | -0.203 | -0.362 | -0.256 | -0.718 | 0.284 | 1.03 (inactive) | -0.0558 | -0.539 | 0.658 | -0.792 (inactive) | -0.968 (inactive) | -0.268 (inactive) | -0.986 | -0.909 (inactive) | -0.33 | 0.169 | 0.0282 | -0.0828
COCCOC(=O)N1C(=O)[C@@]2(c3cc(C#CC4=CCCCC4)ccc31)[C@H](C(N)=O)[C@H]1C(=O)O[C@H](c3ccccc3)[C@H](c3ccccc3)N1[C@@H]2c1ccccc1OCCO | 0.193 | 0.33 | -0.0105 | 0.999 | 1.07 | 1.47 | 1.34 | -0.343 (inactive) | 0.306 | 0.388 | 1.54 | 0.908 (inactive) | 0.0645 (inactive) | 1.99 (inactive) | 2.75 | -0.0839 (inactive) | -0.0028 | 0.551 | 1.11 | -0.0056
O=C1C=C(c2ccccc2)C(=O)c2ccc([C@H]3Oc4ccccc4S(=O)(=O)N4CCC[C@@H]34)cc21 | -0.292 | -0.303 | -0.116 | -0.0019 | -0.405 | -0.775 | -0.87 | 2.5 (inactive) | -0.024 | 0.0659 | -0.208 | -0.818 (inactive) | -14.9 (active) | 0.696 (inactive) | -1.27 | 1.66 (inactive) | -0.18 | -0.144 | -0.272 | -0.119
CCCNC(=O)[C@@]1(c2ccc([N+](=O)[O-])cc2)CC(=O)N(C2CCCCC2)[C@@H]1c1ccc(CO)cc1 | -0.0597 | 0.256 | -0.0133 | 0.588 | 1.03 | 0.675 | 1.27 | -1.31 (inactive) | 0.565 | 0.113 | 1.57 | 1.3 (inactive) | -0.514 (inactive) | 1.11 (inactive) | 2.8 | 0.824 (inactive) | 0.0744 | 1.65 | 1.04 | -0.0729
COc1ccccc1CN1C(=O)c2ccccc2[C@@]2(Cc3ccccc3N(CC(F)(F)F)C2=O)[C@@H]1c1ccc(CO)cc1 | -0.951 | 0.252 | -0.226 | -0.244 | 0.166 | -0.226 | 0.778 | -3.55 (inactive) | -0.29 | -0.403 | 0.955 | 0.17 (inactive) | 0.181 (inactive) | -1.7 (inactive) | 0.104 | 1.07 (inactive) | -0.332 | 1.18 | 0.538 | -0.322
COc1ccc([Si](C)(C)[C@@H]2[C@@H](CCO)O[C@]3(C(=O)N(Cc4ccc(N5CCCCC5=O)cc4)c4ccccc43)[C@H]2C)cc1 | -0.343 | 0.299 | 0.0344 | 0.913 | 0.0177 | 0.919 | 1.15 | -4.78 (inactive) | 0.203 | 0.0373 | 1.53 | -0.102 (inactive) | 0.0767 (inactive) | 3.05 (inactive) | 2.09 | 1.2 (inactive) | -0.181 | 0.731 | 1.11 | -0.0828
